# Data: PubChem BioAssay (NCATS)
# Inconclusive results are not listed. A call without a number means that no potency is given here. The source made the active and inactive calls. The call rests on the fitted dose curve; in most records, active means well fitted inhibition curve with a large enough effect; inconclusive means small, poorly fitted or top-dose-only effect; inactive means flat fitted curve, though single readings scatter. Peptide text beside a SMILES is read from it.
# Tested on: TAB109
# Assay: qHTS profiling for inhibitors of Plasmodium falciparum proliferation (AID 504749); further: nearly all actives have a fitted effect of over 60% in size
# Settings: P. falciparum in erythrocytes, SYBR Green DNA, 72 h; series mostly up to 12.8 µM
# In short: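 Fluorescence of SYBR Green-bound parasite DNA, read at 485/535 nm, served as the growth measure. Infected erythrocytes were cultured with compound 72 h; artemisinin (0.29 uM) and DMSO wells defined the normalization range.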
# Potency means the concentration at half of the fitted maximal effect.
row,SMILES,Potency
1,CN(C)CCCOC1C(C(O)CO)OC2OC(C)(C)O[C@@H]21 (stereo partly specified),inactive
2,CCC(C)C(=O)OC1CCC=C2C=CC(C)C(CCC3CC(O)CC(=O)O3)[C@@H]21 (stereo partly specified),inactive
3,CC(=O)OC1CCC2C3CCc4cc(O)ccc4C3CCC12C (stereo unspecified),inactive
4,CC[C@@]12CCCN3CCc4c(n(c5ccccc45)[C@](O)(C(=O)OC)C1)C32 (stereo partly specified),inactive
5,NC(C(=O)O)[C@@H]1CC(Cl)=NO1 (stereo partly specified),1 µM (active)
6,CN1CC(=O)N=C1N,inactive
7,OCC1OC([S-])[C@H](O)C(O)C1O.[Au+] (stereo partly specified),inactive
8,CC(C)C1CCC(C(=O)NC(Cc2ccccc2)C(=O)O)CC1 (stereo unspecified),inactive
9,CCC(CCC(C)C1CCC2C3CC=C4CC(O)CC[C@@]4(C)C3CC[C@@]12C)C(C)C (stereo partly specified),inactive
10,C[C@]12CCC(=O)C=C1CCC1C2C(=O)C[C@]2(C)C1CC[C@]2(O)C(=O)CO (stereo partly specified),inactive
11,OCC1O[C@H](OC2C(CO)O[C@@](O)(CO)C2O)C(O)C(O)C1O (stereo partly specified),inactive
12,CC1(C)OC2CO[C@]3(COS(N)(=O)=O)OC(C)(C)OC3C2O1 (stereo partly specified),inactive
13,CC1(C)OC2CC(=O)OC[C@@]23C1CC(=O)[C@]1(C)C3CC[C@@]2(C)C(c3ccoc3)OC(=O)C3O[C@@]321 (stereo partly specified),inactive
14,CCOC(=O)C1=CC(OC(CC)CC)C(NC(C)=O)C(N)C1 (stereo unspecified),inactive
15,COC1C=CO[C@@]2(C)Oc3c(C)c(O)c4c(O)c(c5c(nc6cc(C)ccn65)c4c3C2=O)NC(=O)/C(C)=C\C=CC(C)C(O)[C@@H](C)C(O)C(C)[C@@H](OC(C)=O)C1C (stereo partly specified),11.2 µM (active)
16,COC(=O)C(Cc1ccccc1)NC(=O)C(N)CC(=O)O (stereo not drawn) (H-Asp-Phe-OMe; configuration not given here),inactive
